PNC inhibitor: blocks assembly of the perinucleolar compartment; PC3M PTB-GFP, PNC prevalence imaging, 16 h; stronger effect = lower value; activity change (PNC), negative = inhibition, % at 10 µM; 3.1% of 140,000 active;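 active means readout at or below -70, meaning at least 70% loss of cells showing the perinucleolar compartment, a nuclear body marking cancer cells; inconclusive means readout between -30 and a set limit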;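 further: plate controls were DMSO wells for no effect and camptothecin positive control wells for full effect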
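PC3M cells stably expressing PTB-GFP, 750–1000 cells/well, treated 16 h at 37 °C with compound (23 nl of library stock), in duplicate. After paraformaldehyde fixation and Hoechst stain, imaged at 20x; PNC prevalence scored by image analysis.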
IMPase cell inh: cell-permeable inhibitors of inositol monophosphatase (IMPase). P97697. CHO-M1 cells, IP1 accumulation, HTRF TR-FRET ratio. inhibition (IP1 accumulation), % at 46.1 µM. 120,000 tested, under 10 active. AID 901; active means well fitted curve in the direction sought with a large enough effect in the signal ratio, not every such curve was filed as active; inconclusive means small, poorly fitted or top-dose-only effect, or a change in a side signal; inactive means no such curve, though single readings can be large or run the other way; the % refers to the signal ratio;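 further: cells stimulated with carbachol in lithium chloride buffer; plate controls were DMSO basal wells for no effect and reference inhibitor wells for full effect; higher means more IMPase inhibition seen as more IP1 and lower FRET ratio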
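Cellular IMPase inhibition is scored as a rise in cytosolic IP1, detected by competitive TR-FRET between d2-labelled IP1 and a europium anti-IP1 antibody. M1-expressing CHO cells were stimulated with carbachol for 30 min at 37C, with lithium (50 mM LiCl) present in the buffer.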
HPGD inh: blocks human HPGD enzyme activity; P15428; purified HPGD, NADH fluorescence kinetic, PGE2 substrate; Potency, µM, for the others: at the highest dose activity change, negative = inhibition, most hits filed as inhibitors; 4.3% of 150,000 active; AID 894; active means well fitted inhibition curve with a large enough effect, not every such curve was filed as active; inconclusive means small, poorly fitted or top-dose-only effect, or another doubt; inactive means no such curve, though single readings can be large or run the other way; further: potency means the concentration at half of the fitted maximal effect
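20 nM HPGD preincubated 15 min at room temperature with compound in 50 mM Tris-HCl pH 8, 0.01% Tween 20. Started with 1 mM NAD+ and 30 uM prostaglandin E2; NADH fluorescence (360/450 nm) read 5 times over 30-s intervals, last minus first.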
IMPase Li cell: membrane-permeable IMPase blocker, potentiated with lithium. CHO-M1 cells, IP1 TR-FRET (IP-One), carbachol + lithium. Potency, µM (top dose mostly 59.4 µM), without a hit: at the highest dose activity, negative = IMPase inhibition, most hits filed as inhibitors. 0.35% of 210,000 active. AID 1457;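 further: IP1 builds up when IMPase is blocked and the TR-FRET signal falls; potency means the concentration at half of the fitted maximal effect; plate controls were basal vehicle for no effect and high inhibitor control for full effect; nearly all actives have a fitted effect of over 50% in size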
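Steps: plate 2000 CHO-M1 cells per well and culture 16–30 h; add compound and lithium; incubate 30 min, 37C; add d2-IP1 tracer and Eu cryptate anti-IP1 antibody in lysis buffer; read after 10 min at room temperature.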
ALOX12 inhib: inhibitors of human 12-lipoxygenase (ALOX12); purified 12-hLO, xylenol orange hydroperoxide absorbance; Potency, µM (titrated, usually from 57.1 µM), for the others: at the highest dose activity change, negative = inhibition, most hits filed as inhibitors; 0.12% of 150,000 active; AID 1452; further: potency means the concentration at half of the fitted maximal effect; nearly all actives have a fitted effect of over 55% in size
Target sequence (P18054 whole entry, looked up): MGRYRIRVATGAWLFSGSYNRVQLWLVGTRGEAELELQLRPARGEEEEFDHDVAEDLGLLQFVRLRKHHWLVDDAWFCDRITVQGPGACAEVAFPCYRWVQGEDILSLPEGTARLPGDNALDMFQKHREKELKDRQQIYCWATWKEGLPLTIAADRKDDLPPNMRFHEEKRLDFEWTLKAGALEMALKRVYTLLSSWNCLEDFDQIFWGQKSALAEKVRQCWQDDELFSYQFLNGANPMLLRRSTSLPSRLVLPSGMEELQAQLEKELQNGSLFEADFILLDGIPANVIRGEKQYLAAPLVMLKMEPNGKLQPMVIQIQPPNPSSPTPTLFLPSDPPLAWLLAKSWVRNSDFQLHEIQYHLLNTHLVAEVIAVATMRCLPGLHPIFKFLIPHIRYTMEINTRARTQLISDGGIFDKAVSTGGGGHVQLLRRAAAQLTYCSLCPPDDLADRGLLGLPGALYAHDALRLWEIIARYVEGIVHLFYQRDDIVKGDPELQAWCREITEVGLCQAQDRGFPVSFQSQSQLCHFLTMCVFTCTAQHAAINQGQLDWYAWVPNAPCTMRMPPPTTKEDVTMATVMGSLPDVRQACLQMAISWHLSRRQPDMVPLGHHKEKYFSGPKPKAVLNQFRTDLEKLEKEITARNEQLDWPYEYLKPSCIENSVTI
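Hydroperoxide formation by human 12-lipoxygenase from 40 uM arachidonic acid was followed colorimetrically via ferric-xylenol orange complex, using the 573/405 nm absorbance ratio. Enzyme concentration was 150 nM, with 30 min reaction at room temperature.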
ALOX15B inhib: inhibitors of human 15-lipoxygenase 2 (ALOX15B); purified 15hLO-2, xylenol orange hydroperoxide absorbance; 0.56% of 110,000 active; O15296; Potency, µM (titrated, usually from 57.1 µM), for inactives: at the highest dose activity change, negative = inhibition, usual class: inhibitors; further: potency means the concentration at half of the fitted maximal effect; nearly all actives have a fitted effect of over 60% in size
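Purified human 15hLO-2 (50 nM final) preincubated with compounds 15 min at room temperature in 25 mM Hepes pH 7.5, 0.01% Triton X-100, then 45 uM arachidonic acid added for 90 min; hydroperoxide detected via ferrous/xylenol orange, 573/405 nm absorbance ratio.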
* hit, by the source's call; ? = inconclusive; . = no result shown; ! = not active in a repeat; [ ] = dose if it differs, or a comment. This is a sample that favours compounds with a hit; in the whole collection about 5.3% have one here. Unless noted, the call rests on the fitted dose curve; in most records, active means well fitted curve in the direction sought with a large enough effect; inconclusive means small, poorly fitted or top-dose-only effect, or another doubt; inactive means no such curve, though single readings can be large; an effect the other way counts as inactive or inconclusive. Unless noted, on the % scale 0 is the no-effect control and ±100 the full control effect.

SMILES | PNC inhibitor | IMPase cell inh | HPGD inh | IMPase Li cell | ALOX12 inhib | ALOX15B inhib
COc1ccc2cc1Oc1ccc(cc1)C[C@@H]1c3c(cc(OC)c4c3Oc3cc5c(cc3O4)CCN[C@H]5C2)CCN1C | . | . | -1% | 30% | -2%[11.4 µM] | 19%[11.4 µM]
COc1ccc(NS(=O)(=O)c2cc(NC(=O)c3ccco3)ccc2N2CCCC2)cc1 | -18 | -2 | -7% | 15% | -1% | .
Nc1nc2c(s1)CCc1c-2cnn1-c1ccccc1 | 10 | 21 | ? | 68%[38.3 µM] | ? | 1µM*
CCCn1c(=O)c2[nH]c(-c3ccc(S(=O)(=O)O)cc3)nc2n(CCC)c1=O | . | -24 | ? | -19% | -3% | -10%
COc1cc(SC)ccc1C(=O)N(C)Cc1ccccc1 | 47 | 5 | ? | 1%[38.3 µM] | 4% | 0%
COc1ccc(-c2nc3cnc(N4CCNCC4)nc3n(C3CC3)c2=O)cc1 | . | . | ? | 9% | -2% | -3%
C/C(=N\NC(=O)c1ccccc1O)c1ccc(Br)s1 | -26 | 3 | 32µM* | -6% | 9% | .
C=CCn1c(COc2ccccc2F)nnc1SCC(=O)NC(=O)NCc1ccco1 | -20 | 1 | -7% | -3%[38.3 µM] | 5% | 2%
Cn1c(-c2ccco2)n[nH]c1=S | . | . | . | -4% | . | .
Cc1c(Cc2ccccc2)sc(N)c1C(N)=O | 31 | 4 | 28µM* | -3%[38.3 µM] | -22% | ?
COc1ccccc1N1CCN(C(=O)/C=C/c2ccccc2)CC1 | -100* | -6 | -10% | 10% | 5% | .
Cc1c2oc3c(C)ccc(C(=O)N[C@@H]4C(=O)N[C@@H](C(C)C)C(=O)N5CCC[C@@H]5C(=O)N(C)CC(=O)N(C)[C@@H](C(C)C)C(=O)O[C@H]4C)c3nc-2c(C(=O)N[C@@H]2C(=O)N[C@@H](C(C)C)C(=O)N3CCC[C@@H]3C(=O)N(C)CC(=O)N(C)[C@@H](C(C)C)C(=O)O[C@H]2C)c(N)c1=O | . | -2 | ? | 22% | 1% | 6%
CC1(C)CC(=O)C/C(=N\NC(=O)CCc2ccc(S(=O)(=O)N3CCOCC3)cc2)C1 | . | . | . | 2% | . | .
O=C(NCSc1ccnc(SCNC(=O)c2ccc(F)cc2)n1)c1ccc(F)cc1 | -97* | -21 | 22µM* | 1% | 6% | ?
O=C(CCc1c[nH]c2ccccc12)N1CCN(c2ccc(O)cc2)CC1 | . | . | . | 26% | . | .
O=C(c1cnccn1)N1CCC2(CCN(Cc3ccccc3)CC2)CC1 | . | . | -2% | 17% | 4% | 3%
Cc1nn(-c2ccccc2)c(C)c1/C=N/NC(=O)c1cc(-c2cccc3ccccc23)n[nH]1 | 38 | 4 | -20% | 19% | -1% | .
Cc1ccc(C2C3=C(CC(C)(C)CC3=O)Nc3[nH]c(=S)[nH]c(=O)c32)cc1 (stereo not drawn) | ? | 8 | 18µM* | 1% | -28% | ?
O=C(CCCc1nc2ccccc2s1)Nc1nccs1 | 6 | 8 | -21% | 6%[38.3 µM] | -5% | -3%
Cc1nc(/C=C\C(=O)O)c2cc(C)oc2n1 | . | . | . | -14% | . | .
NC(=O)c1ccccc1N/C=C/C(=O)c1cccs1 | -94* | 3 | -5% | 0% | 1% | .
C=CCn1c(C)cc(C(=O)CSc2n[nH]c(N)n2)c1C | 10 | -3 | -12% | 5%[38.3 µM] | 8% | 3%
CCc1nnc(NC(=O)CCN(c2cc(C)cc(C)c2)S(=O)(=O)c2ccc(Cl)cc2)s1 | -94* | 0 | . | . | -1% | .
COc1cccc(C2c3c(oc4ccc(Cl)cc4c3=O)C(=O)N2c2cc(C)on2)c1OC (stereo not drawn) | -136* | -6 | -14% | 4%[38.3 µM] | 0% | -4%
N#C/C(=C/c1ccc(N2CCCCCC2)o1)c1ccc(Cl)cc1 | -4 | 13 | ? | 20%[38.3 µM] | ? | 7.9µM*
Cc1nc2ccccn2c1C(=O)N=Nc1c(O)n(CCC(C)C)c2ccccc12 | ? | 5 | -1% | 30% | -5% | .
COC(=O)CSc1nc2c(c(-c3ccc(O)cc3)c1C#N)CCCC2 | . | . | . | -3% | . | .
Cc1ccc(CS(=O)(=O)CCC(=O)NCC2CCCO2)cc1 (stereo not drawn) | -84* | -8 | -4% | 9%[38.3 µM] | -1% | 2%
Cc1cc(SCC(=O)c2cc3ccccc3o2)nc2ccccc12 | ? | 4 | 35µM* | -5%[38.3 µM] | -2% | -12%

Assay outcomes: PubChem BioAssay, National Center for Advancing Translational Sciences (NCATS)
